From PubChem
RecA splice inh = Mtb RecA intein splicing inhibition | 0.75% of 290,000 active | inhibition, % (concentration not given with the values) | AID 2221 | P9WHJ3 | cell-free RecA intein splicing, fluorescence; in the data active means inhibition above about 30%
MazF activator = activators of E. coli MazEF toxin-antitoxin RNase; P0AE70; FAM/BHQ RNA-DNA oligo cleavage fluorescence, 5 h; activation, % at 20 µM; 0.32% of 350,000 active; AID 504720; in the data active means activation above about 50%
Target sequence (P0AE70 whole entry, looked up): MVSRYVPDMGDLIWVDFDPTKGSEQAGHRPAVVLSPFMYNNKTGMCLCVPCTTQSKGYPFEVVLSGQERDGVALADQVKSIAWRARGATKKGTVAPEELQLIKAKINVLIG
Rv3671c inh = inhibits the M. tuberculosis serine protease Rv3671c. P9WHR9. inhibition, % at 5.96 µM. 0.048% of 320,000 active; in the data active means inhibition above about 38%;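 further: extracellular domain of Rv3671c used as enzyme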
Target sequence (P9WHR9 whole entry, looked up, the tested form may be a part): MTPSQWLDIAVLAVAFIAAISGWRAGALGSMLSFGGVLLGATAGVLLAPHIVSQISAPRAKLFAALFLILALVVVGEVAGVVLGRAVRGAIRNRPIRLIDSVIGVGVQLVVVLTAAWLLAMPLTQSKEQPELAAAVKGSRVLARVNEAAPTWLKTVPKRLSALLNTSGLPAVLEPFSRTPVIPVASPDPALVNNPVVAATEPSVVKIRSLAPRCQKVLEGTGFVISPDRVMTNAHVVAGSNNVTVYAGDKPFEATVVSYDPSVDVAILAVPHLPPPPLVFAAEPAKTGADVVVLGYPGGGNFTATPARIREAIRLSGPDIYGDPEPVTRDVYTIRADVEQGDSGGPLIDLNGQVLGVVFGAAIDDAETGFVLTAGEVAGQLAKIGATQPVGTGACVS
Mtb UGM inh = Mtb UDP-galactopyranose mutase inhibition | P9WIQ1 | purified UGM, fluorescence polarization probe displacement | inhibition, % at 10 µM | 0.06% of 320,000 active | AID 504406; in the data active means inhibition above about 10%, passing the limit was not always enough
Mtb bLac sens = beta-lactam sensitization of Mtb H37Rv; M. tuberculosis H37Rv growth with meropenem, percent inhibition; inhibition, % at 25 µM; 0.27% of 330,000 active; AID 434955;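 further: growth measured after seven days incubation then overnight dye step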
TcdB GH inh = blocks C. difficile toxin B glycohydrolase activity; P18177; TcdB glycohydrolase enzymatic assay, plate reader; inhibition, % at 9.99 µM; 0.24% of 350,000 active; AID 652162; in the data active means inhibition above about 10%
GFP chromophore = counter-screen: blocks GFP chromophore formation; shares compounds with RecA splice inh; cell-free GFP chromophore formation, fluorescence; EC50, µM; 83% of 2,100 active
Large screens that a line does not name were inactive (follow-up assays come after a bar, where shown). This is a sample that favours compounds with a hit; in the whole collection about 0.97% have one here. Unless noted, how the calls were made is not given here.

C[C@H]1CCCCO[C@H](CN(C)CC2CC2)[C@@H](C)CN([C@@H](C)CO)C(=O)c2cc(NC(=O)Nc3ccccc3)ccc2O1	none (no result: RecA splice inh, MazF activator, Rv3671c inh, Mtb UGM inh, Mtb bLac sens)
COc1cccc(-c2cc(=O)[nH][nH]2)c1	RecA splice inh 98 | GFP chromophore 2.2
COc1nc(N/N=C/c2ccc(-c3ccccc3[N+](=O)[O-])o2)nc(N2CCOCC2)n1	RecA splice inh 61.0 | GFP chromophore 35.1
Cc1ccc(C2C(C#N)=C(N)Oc3n[nH]c(C)c32)cc1 (configuration not stated)	RecA splice inh 77.4 (no result: TcdB GH inh) | GFP chromophore 18.8
CCOC(=O)c1ccc(NC(=O)Cn2ncc(Cl)c(Cl)c2=O)cc1	RecA splice inh 62 | GFP chromophore 13
Cc1ccc(C[n+]2ccccc2)cc1	none
Cc1ccc(NC(=O)CSc2ncnc3ccccc23)cc1S(=O)(=O)N1CCCCCC1	RecA splice inh 31.1 (no result: Mtb UGM inh) | GFP chromophore inactive
O=C(/C=C/c1ccc(O)cc1)c1ccc(NC2=C(N3CCCCC3)C(=O)c3ccccc3C2=O)cc1	RecA splice inh 57 | GFP chromophore 6.1
COc1ccccc1C(NC(=O)CC(C)C)c1c(O)ccc2ccccc12 (configuration not stated)	none
Cn1c(-c2ccc(Br)o2)nc2ccccc21	none (no result: TcdB GH inh)
CCOC(=O)c1c(NC(=S)N2CCCCC2)sc2c1CCN(C(=O)OCC)C2	RecA splice inh 33.3 | GFP chromophore 25.2
C[C@H]1CN([C@@H](C)CO)C(=O)c2cccc(NC(=O)c3ccc(-c4nccs4)cc3)c2O[C@H]1CN(C)S(=O)(=O)c1cn(C)cn1	none (no result: RecA splice inh, MazF activator, Rv3671c inh, Mtb UGM inh, Mtb bLac sens)
C/C=C/c1cnc2c(c1)C(=O)N([C@@H](C)CO)C[C@H](C)[C@H](CN(C)Cc1ccncc1)O2	none (no result: RecA splice inh, MazF activator, Rv3671c inh, Mtb UGM inh, Mtb bLac sens)
Nc1nn2c(-c3ccccc3)cc(=O)[nH]c2c1N=Nc1ccc(O)cc1	RecA splice inh 52 | GFP chromophore 2
Cc1ccc(/C=C2\SC(N3CCN(C(c4ccccc4)c4ccccc4)CC3)=NC2=O)o1	RecA splice inh 33.3 (no result: TcdB GH inh) | GFP chromophore inactive
O=C(C[C@H]1C=C[C@@H](NC(=O)C2CCOCC2)[C@@H](CO)O1)Nc1ccccc1	none (no result: RecA splice inh, MazF activator, Rv3671c inh, Mtb UGM inh, Mtb bLac sens)
COc1cc(C(=O)CSc2nnc(-c3ccc(O)cc3)n2CC2CCCO2)ccc1NC(C)=O (configuration not stated)	RecA splice inh 36 (no result: TcdB GH inh) | GFP chromophore inactive
COC(=O)CSc1cc([N+](=O)[O-])ccc1NC(=O)OC	none
COc1ccc(NC(=O)c2ccc(Cl)nc2)cc1S(=O)(=O)N1CCOCC1	none (no result: RecA splice inh)
COCC(=O)N1[C@@H]2c3ccc(C4=CCCC4)c(=O)n3C[C@@H]2[C@@H](CO)[C@@H]1C(=O)N1CCN(C)CC1	none (no result: RecA splice inh, MazF activator, Rv3671c inh, Mtb UGM inh, Mtb bLac sens)
COc1ccc(-c2cc(=O)[nH][nH]2)cc1OC	RecA splice inh 99 (no result: TcdB GH inh) | GFP chromophore 0.97
Cc1ccc(C(=O)N2CCN3C(=O)c4ccccc4C23c2ccc(Cl)cc2)cc1 (configuration not stated)	none (no result: TcdB GH inh)
Cc1[nH]nc2c1C(c1ccc(Cl)cc1)C(C#N)=C(N)O2 (configuration not stated)	RecA splice inh 75.5 (no result: TcdB GH inh) | GFP chromophore 28.9
N#CC(C#N)=C(C#N)c1ccc(Nc2ccccc2)cc1	RecA splice inh 51.9 | GFP chromophore 4.56
COc1cc(/C=C2/C(=O)N(c3ccc([N+](=O)[O-])cc3)N=C2N2CCOCC2)ccc1O	RecA splice inh 45.6 | GFP chromophore 23.3
CCC(=O)c1cn(CC(=O)Nc2cccc(C)c2)c2ccccc12	none
CCCN(C)C[C@@H]1Oc2cc(-c3ccccc3F)ccc2S(=O)(=O)N([C@@H](C)CO)C[C@@H]1C	none (no result: RecA splice inh, MazF activator, Rv3671c inh, Mtb UGM inh, Mtb bLac sens)
O=c1[nH]c(O)c(N=Nc2cc([N+](=O)[O-])ccc2O)c(=O)[nH]1	RecA splice inh 73 | GFP chromophore 12
COC(=O)C1=C(C)NC(=S)NC1c1ccc(OC(=O)c2ccco2)cc1 (configuration not stated)	RecA splice inh 31 | GFP chromophore inactive
O=C1C(C2=C(O)c3ccccc3C2=O)=Nc2ccccc21	RecA splice inh 47 (no result: TcdB GH inh) | GFP chromophore 1.8
O=C(C[C@H]1CC[C@@H]2[C@H](COC[C@H](O)CN2C(=O)Nc2ccc(Cl)cc2)O1)NCC1CC1	none (no result: RecA splice inh, MazF activator, Rv3671c inh, Mtb UGM inh, Mtb bLac sens)
CCS(=O)(=O)c1ncc(Cl)c(C(=O)Nc2ccc(S(=O)(=O)N(C)c3ccccc3)cc2)n1	RecA splice inh 97.1 | GFP chromophore 1.64
O=C(Nc1nc(-c2ccccc2)cs1)c1ccccc1NS(=O)(=O)c1ccc(F)cc1	RecA splice inh 35 (no result: TcdB GH inh) | GFP chromophore 28
CCC(=O)N(CC)C1=C(O)c2ccccc2C(=O)C1=O	RecA splice inh 73.0 | GFP chromophore 12
C[C@@H]1CN([C@@H](C)CO)C(=O)c2cc(NC(=O)CCCCCC(=O)Nc3ccccc3N)ccc2O[C@@H]1CN(C)S(=O)(=O)c1ccccc1	none (no result: RecA splice inh, MazF activator, Rv3671c inh, Mtb UGM inh, Mtb bLac sens)
CCOC(=O)N1C(=O)[C@@](c2ccc(Cl)cc2)(C(C)C)N1C(=O)OCC	RecA splice inh 49 | GFP chromophore 33
COc1cccc(S(=O)(=O)N(C)C[C@@H]2OCc3ccccc3-c3ccccc3C(=O)N([C@@H](C)CO)C[C@@H]2C)c1	none (no result: RecA splice inh, MazF activator, Rv3671c inh, Mtb UGM inh, Mtb bLac sens)
N=c1n(Cc2ccc(Cl)cc2)c2ccccc2n1CC(O)COc1ccccc1 (configuration not stated)	none
Cc1cc(-c2[nH]nc3c2C(c2ccc(Cl)cc2)C(C#N)=C(N)O3)c(C)s1 (configuration not stated)	RecA splice inh 77.5 | GFP chromophore 22.6
Cc1ccccc1CS(=O)(=O)c1ncc(Cl)c(C(=O)Nc2ccc(F)cc2)n1	RecA splice inh 34.2 | GFP chromophore 8.55
CC1=NNC(=O)C1Cc1ccccc1 (configuration not stated)	RecA splice inh 96 | GFP chromophore 0.66
CCCCCCc1cc2cc(S(=O)(=O)c3ccc(Cl)cc3)c(=O)oc2cc1O	none
CCOC(=O)C1C2C=CC3(O2)C1C(=O)N(Cc1ccccc1)C3C(=O)NCc1ccccc1 (configuration not stated)	none (no result: RecA splice inh, MazF activator, Rv3671c inh, Mtb UGM inh, Mtb bLac sens)
Cc1cccc(C)c1NC(=O)c1nc(S(=O)(=O)Cc2ccccc2)ncc1Cl	RecA splice inh 35.6 | GFP chromophore 16.7
C/C(CC(=O)Nc1ccc(F)cc1F)=N\NC(=O)C(=O)N1CCCCC1	RecA splice inh 78.3 (no result: MazF activator, TcdB GH inh) | GFP chromophore 10.6
CCCCOc1cccc(C(=O)Nc2ccc(S(=O)(=O)Nc3cc(C)on3)cc2)c1	none
CN(C)C(=O)c1cccc(-c2cccc(-c3nc(C(=O)N4CCOCC4)cc4c3[C@H](CCO)N([S@@](=O)C(C)(C)C)C4)c2)c1	none (no result: RecA splice inh, MazF activator, Rv3671c inh, Mtb UGM inh, Mtb bLac sens)
CCCC#Cc1ccc([C@H]2[C@H]3CN(S(=O)(=O)Cc4ccccc4)CC(=O)N3[C@H]2CO)cc1	none (no result: RecA splice inh, MazF activator, Rv3671c inh, Mtb UGM inh, Mtb bLac sens)
CO[C@@H]1CN(C)C(=O)c2ccc(NC(=O)Nc3ccccc3)cc2OC[C@H](C)N(CC2CC2)C[C@@H]1C	none (no result: RecA splice inh, MazF activator, Rv3671c inh, Mtb UGM inh, Mtb bLac sens)
O=C1CC(CC(=O)N/N=C/c2ccccc2[N+](=O)[O-])=NN1	RecA splice inh 90.1 (no result: TcdB GH inh) | GFP chromophore 7.29
c1ccc(-c2nc(N3CCCCCC3)c3ccccc3n2)nc1	RecA splice inh 32.2 (no result: TcdB GH inh) | GFP chromophore inactive
CC(C)CC#Cc1ccc2c(c1)O[C@@H](CN(C)Cc1cncnc1)[C@@H](C)CN([C@H](C)CO)S2(=O)=O	none (no result: RecA splice inh, MazF activator, Rv3671c inh, Mtb UGM inh, Mtb bLac sens)
CCN(CC)c1ccc(/C=C2/C(=O)N(c3ccc([N+](=O)[O-])cc3)N=C2N2CCOCC2)cc1	none (no result: MazF activator, TcdB GH inh)
Cc1nnc(NC(=O)c2nc(S(=O)(=O)Cc3ccccc3)ncc2Cl)s1	RecA splice inh 56.4 | GFP chromophore 16.2
